In PubChem BioAssay (EPA / NIEHS):
Inconclusive results are not listed. Some compounds were tested as several samples or in several runs, with calls that do not always agree. Activity calls are given as the source filed them. The calls were made as follows, unless noted: active = hit-call score of the fitted dose curve at least 0.9, where 1 is the maximum; inactive = score below 0.9.

Key:
[1] = read-out: Monocyte Chemoattractant Protein-1 (MCP1), CCL2 (gene 6347); test: BSK_LPS_MCP1: BioMAP Diversity Plus: LPS Assay for Monocyte Chemoattractant Protein-1 (MCP1) Biomarker Activity (AID 2283081); conditions: primary human HUVEC with PBMC; actives raise or lower the signal
In short: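 Human endothelial–PBMC co-cultures were dosed with chemical, then LPS-driven MCP-1 levels were quantified by ELISA at 24 h. Activity in either direction was fitted versus DMSO negative control.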

[2] = BSK_LPS_PGE2: BioMAP Diversity Plus: LPS Assay for Prostaglandin E2 (PGE2) Biomarker Activity (AID 2283082); conditions: primary human HUVEC with PBMC; actives raise or lower the signal
In short: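 PGE2 release measured by ELISA in an LPS-activated co-culture of human umbilical vein endothelial cells and peripheral blood mononuclear cells, read at 24 h post-dosing. DMSO served as baseline for bidirectional curve fitting.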

[3] = read-out: Macrophage colony-stimulating factor (MCSF), CSF1 (gene 1435); test: BSK_LPS_MCSF: BioMAP Diversity Plus: LPS Assay for Macrophage colony-stimulating factor (MCSF) Biomarker Activity (AID 2283083); conditions: primary human HUVEC with PBMC; actives raise or lower the signal
In short: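 ELISA readout of M-CSF after 24 h compound exposure in a human endothelial/PBMC co-culture. Activity, in either direction, is fitted relative to DMSO vehicle.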

[4] = read-out: Tissue Factor, F3 (gene 2152); test: BSK_LPS_TissueFactor: BioMAP Diversity Plus: LPS Assay for Tissue Factor Biomarker Activity (AID 2283084); conditions: primary human HUVEC with PBMC; actives raise or lower the signal
In short: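 ELISA signal for cell-surface Tissue Factor (CD142) was read 24 h after compound dosing of an LPS-stimulated human endothelial–PBMC primary co-culture. Gain or loss of signal was scored relative to DMSO.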

[5] = read-out: Tumor necrosis factor (Homo sapiens) (UniProt P01375); test: BSK_LPS_TNFa: BioMAP Diversity Plus: LPS Assay for Tumour Necrosis Factor alpha (TNFa) Biomarker Activity (AID 2283085); conditions: primary human HUVEC with PBMC; actives raise or lower the signal;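 as to AC50: TNFa protein level quantified by ELISA in the co-culture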
In short: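 TNFa was quantified by ELISA in LPS-activated co-cultures of human endothelial cells and PBMC, 24 h post-dosing. Both increases and decreases versus DMSO were fitted.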

[6] = read-out: Vascular cell adhesion molecule 1 (VCAM1), VCAM1 (gene 7412); test: BSK_LPS_VCAM1: BioMAP Diversity Plus: LPS Assay for Vascular cell adhesion molecule 1 (VCAM1) Biomarker Activity (AID 2283086); conditions: primary human HUVEC with PBMC; actives raise or lower the signal
In short: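 VCAM-1 quantified by ELISA in an LPS-activated co-culture of human endothelial cells and peripheral blood mononuclear cells, read 24 h post-treatment. Fitted in both directions versus DMSO; parallel SRB staining flags overt cytotoxicity.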

[7] = read-out: CD38, CD38 (gene 952); test: BSK_SAg_CD38: BioMAP Diversity Plus: SAg Assay for CD38 Biomarker Activity (AID 2283087); conditions: primary human HUVEC with PBMC; actives raise or lower the signal
In short: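 CD38 quantified by ELISA (fluorescence) in a superantigen-activated endothelial cell–PBMC co-culture at 24 h post-dose. Activity fitted in both directions relative to DMSO; parallel SRB and Alamar Blue cytotoxicity read-outs.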

[8] = read-out: CD40, CD40 (gene 958); test: BSK_SAg_CD40: BioMAP Diversity Plus: SAg Assay for CD40 Biomarker Activity (AID 2283088); conditions: primary human HUVEC with PBMC; actives raise or lower the signal
In short: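 Compounds were dosed onto a human primary endothelial–PBMC co-culture, and after 24 h CD40 was quantified by ELISA using a fluorescence signal. Activity in either direction was fitted relative to DMSO.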

[9] = read-out: CD69, CD69 (gene 969); test: BSK_SAg_CD69: BioMAP Diversity Plus: SAg Assay for CD69 Biomarker Activity (AID 2283089); conditions: primary human HUVEC with PBMC; actives raise or lower the signal
In short: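 HUVEC co-cultured with PBMC were dosed with chemical, and CD69 was measured by ELISA with fluorescence read-out 24 h later. Bidirectional curve fitting used DMSO as negative control and activity baseline.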

[10] = read-out: Monocyte Chemoattractant Protein-1 (MCP1), CCL2 (gene 6347); test: BSK_SAg_MCP1: BioMAP Diversity Plus: SAg Assay for Monocyte Chemoattractant Protein-1 (MCP1) Biomarker Activity (AID 2283090); conditions: primary human HUVEC with PBMC; actives raise or lower the signal
In short: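 Values derive from bidirectional fitting of ELISA-measured MCP1 against DMSO controls. Readings were taken 24 h after dosing human vascular endothelial cells co-cultured with peripheral blood mononuclear cells under superantigen stimulation.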

[11] = read-out: E-selectin (Homo sapiens) (UniProt P16581); test: BSK_SAg_Eselectin: BioMAP Diversity Plus: SAg Assay for Eselectin Biomarker Activity (AID 2283091); conditions: primary human HUVEC with PBMC; actives raise or lower the signal
In short: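 Co-culture: HUVEC + PBMC. Dose compound; 24 h. ELISA for E-selectin. Bidirectional fit vs DMSO.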

[12] = read-out: Monokine induced gamma interferon (MIG), CXCL9 (gene 4283); test: BSK_SAg_MIG: BioMAP Diversity Plus: SAg Assay for Monokine induced gamma interferon (MIG) Biomarker Activity (AID 2283092); conditions: primary human HUVEC with PBMC; actives raise or lower the signal
In short: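 HUVEC plus human PBMC co-culture, chemicals dosed and MIG (CXCL9) quantified by ELISA at 24 h. Bidirectional curve fitting against DMSO as negative control and baseline, so both gain and loss of signal count as activity.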

[13] = BSK_SAg_PBMCCytotoxicity: PBMC Cytotoxicity Assessment in the BioMAP Diversity Plus: SAg Assay (AID 2283093); conditions: primary human HUVEC with PBMC;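 also: fitted both ways against DMSO so a hit may be loss or gain of signal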
In short: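 PBMC viability by Alamar Blue reduction, fluorescence read at 546/580 nm after 6 h dye exposure. Cells were dosed 1 h before SEB plus TSST-1 activation (20 ng/mL final each), then held 90 h; endothelial/PBMC human co-culture.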

[14] = read-out: Interleukin-8 (IL8), CXCL8 (gene 3576); test: BSK_SAg_IL8: BioMAP Diversity Plus: SAg Assay for Interleukin-8 (IL8) Biomarker Activity (AID 2283094); conditions: primary human HUVEC with PBMC; actives raise or lower the signal
In short: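 ELISA readout of IL-8 from a superantigen-activated endothelial/PBMC primary human co-culture, taken 24 h post-dosing and fitted in both directions against DMSO; parallel SRB total-protein staining flags overt cytotoxicity.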

[15] = BSK_SAg_Proliferation: Cell Proliferation Assessment in the BioMAP Diversity Plus: SAg Assay (AID 2283095); conditions: primary human HUVEC with PBMC;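 also: relative cell number as total protein by SRB absorbance in sub-confluent culture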
In short: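 Relative cell number in the endothelial cell/PBMC co-culture was quantified at 96 h by SRB staining (0.1% SRB, 10% TCA fixation, read at 560 nm). Curves were fitted in both directions relative to DMSO baseline.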

[16] = BSK_SAg_SRB: Viability Assessment in the BioMAP Diversity Plus: SAg Assay (AID 2283096); conditions: primary human HUVEC with PBMC;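 also: cells read one day after compound addition; hits may be either gain or loss of signal compared with DMSO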
In short: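 Compounds were added to a human vascular co-culture of umbilical vein endothelium and PBMC. After 24 h, parallel cultures were fixed with 10% TCA, stained with 0.1% sulforhodamine B and read at 560 nm. Gain or loss of signal was fitted relative to DMSO.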

[17] = target: human CYP2D6, CYP2D6 (gene 1565) (UniProt P10635); test: NVS_ADME_hCYP2D6: NovaScreen (NVS) CYP450-related Enzyme Activity (ADME) Assay for human CYP2D6 (AID 2283107; active = hit-call score of the fitted dose curve at least 0.9, where 1 is the maximum)
Sequence of human CYP2D6, CYP2D6 (gene 1565) (P10635 whole entry, looked up): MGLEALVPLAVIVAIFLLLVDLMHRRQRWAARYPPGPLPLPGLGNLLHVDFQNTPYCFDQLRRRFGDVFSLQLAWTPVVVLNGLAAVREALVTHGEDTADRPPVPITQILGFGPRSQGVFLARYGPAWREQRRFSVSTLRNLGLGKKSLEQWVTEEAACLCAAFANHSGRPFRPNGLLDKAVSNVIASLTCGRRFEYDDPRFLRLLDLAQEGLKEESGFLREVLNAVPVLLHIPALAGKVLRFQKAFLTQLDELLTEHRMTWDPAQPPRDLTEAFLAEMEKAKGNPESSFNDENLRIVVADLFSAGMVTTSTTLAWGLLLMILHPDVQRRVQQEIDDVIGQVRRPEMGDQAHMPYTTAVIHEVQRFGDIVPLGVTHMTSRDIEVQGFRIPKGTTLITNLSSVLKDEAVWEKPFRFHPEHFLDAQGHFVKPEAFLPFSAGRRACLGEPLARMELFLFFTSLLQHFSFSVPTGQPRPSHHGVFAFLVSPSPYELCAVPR
In short: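 Insect-cell recombinant enzyme + fluorogenic substrate, cell-free; 1 h incubation; fluorescence intensity readout. Acetonitrile = neg. ctrl/baseline. Single-point 10 uM, duplicate; follow-up concentration series.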

[18] = target: human CYP2C9, CYP2C9 (gene 1559) (UniProt P11712); test: NVS_ADME_hCYP2C9: NovaScreen (NVS) CYP450-related Enzyme Activity (ADME) Assay for human CYP2C9 (AID 2283108; active = hit-call score of the fitted dose curve at least 0.9, where 1 is the maximum)
Sequence of human CYP2C9, CYP2C9 (gene 1559) (P11712 whole entry, looked up): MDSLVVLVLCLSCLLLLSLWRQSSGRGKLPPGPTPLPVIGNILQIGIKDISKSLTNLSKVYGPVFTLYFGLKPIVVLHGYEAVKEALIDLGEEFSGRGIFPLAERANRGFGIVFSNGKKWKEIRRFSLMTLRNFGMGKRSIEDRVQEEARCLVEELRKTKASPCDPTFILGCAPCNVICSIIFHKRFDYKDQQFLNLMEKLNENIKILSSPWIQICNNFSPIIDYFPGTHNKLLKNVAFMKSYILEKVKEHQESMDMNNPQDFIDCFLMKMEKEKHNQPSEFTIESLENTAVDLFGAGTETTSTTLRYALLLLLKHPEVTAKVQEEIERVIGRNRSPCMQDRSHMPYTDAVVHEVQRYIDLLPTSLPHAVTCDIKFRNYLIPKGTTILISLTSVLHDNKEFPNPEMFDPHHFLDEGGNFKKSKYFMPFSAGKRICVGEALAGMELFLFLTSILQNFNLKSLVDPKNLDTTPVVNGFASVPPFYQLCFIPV
In short: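 Recombinant human CYP2C9 expressed in SF9 cells, fluorogenic substrate, fluorescence read 0.75 h after dosing. Chemicals first run in duplicate at 10 uM, with actives followed in concentration series; loss of signal versus acetonitrile baseline.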

Measured: AC50

Sequence of E-selectin (Homo sapiens) (P16581 whole entry, looked up): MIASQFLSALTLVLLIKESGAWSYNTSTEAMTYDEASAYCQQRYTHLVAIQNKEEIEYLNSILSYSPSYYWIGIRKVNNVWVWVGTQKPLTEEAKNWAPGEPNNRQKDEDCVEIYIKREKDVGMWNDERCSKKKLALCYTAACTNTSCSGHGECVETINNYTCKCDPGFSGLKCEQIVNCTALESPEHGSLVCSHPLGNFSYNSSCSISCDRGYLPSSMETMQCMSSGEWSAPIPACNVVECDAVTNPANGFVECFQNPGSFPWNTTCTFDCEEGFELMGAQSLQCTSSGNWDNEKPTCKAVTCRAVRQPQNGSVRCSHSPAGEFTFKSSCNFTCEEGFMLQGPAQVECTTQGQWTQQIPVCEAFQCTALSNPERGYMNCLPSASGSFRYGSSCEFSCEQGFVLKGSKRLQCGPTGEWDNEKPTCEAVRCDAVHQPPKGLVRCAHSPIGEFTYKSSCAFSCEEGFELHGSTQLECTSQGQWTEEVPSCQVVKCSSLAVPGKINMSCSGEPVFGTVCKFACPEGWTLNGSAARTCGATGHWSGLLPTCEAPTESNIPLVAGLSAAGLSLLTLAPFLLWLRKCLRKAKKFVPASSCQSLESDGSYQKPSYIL
Sequence of Tumor necrosis factor (Homo sapiens) (P01375 whole entry, looked up): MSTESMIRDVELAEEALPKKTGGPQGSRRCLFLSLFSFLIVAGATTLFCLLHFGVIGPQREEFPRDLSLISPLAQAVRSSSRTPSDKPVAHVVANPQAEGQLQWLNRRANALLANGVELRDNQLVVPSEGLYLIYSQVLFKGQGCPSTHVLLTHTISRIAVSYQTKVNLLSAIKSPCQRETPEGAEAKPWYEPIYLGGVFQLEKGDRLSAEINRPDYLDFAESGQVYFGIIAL

Nc1ccc([N+](=O)[O-])cc1O
active: [17] 3.87 µM | [18] 3.74 µM
inactive: all other assays above

O=C(CC(=O)C(F)(F)C(F)(F)F)C(F)(F)F
not listed: [17] | [18]
inactive: all other assays above

NC(=O)C(F)(F)C(F)(F)C(F)(F)C(F)(F)F
inactive: [1] | [2] | [3] | [4] | [5] | [6] | [7] | [8] | [10] | [11] | [12] | [13] | [14] | [15] | [16]
active: [15] 30 µM

CCc1c(Br)c(Br)c(Br)c(Br)c1Br
active: [7] 20 µM
not listed: [9] | [17] | [18]
inactive: all other assays above

C=C(C)C(=O)OCC(F)(F)C(F)(F)C(F)(F)C(F)(F)C(F)(F)C(F)(F)C(F)(F)F
active: [5] 0.0246 µM
inactive: [1] | [2] | [3] | [4] | [5] | [6] | [7] | [8] | [9] | [10] | [11] | [12] | [13] | [14] | [15] | [16]
